Only a selection was taken, and hits are over-represented in it overall.
KDM4E inh: blocks human JMJD2E demethylase activity; B2RXH2; JMJD2E catalytic domain, FDH-coupled NADH fluorescence (FDH is formaldehyde dehydrogenase); Potency, µM (series often up to 57.1 µM), actives largely listed as inhibitors; 1.6% of 230,000 active; AID 2147; active = well fitted inhibition curve with a large enough effect, not every such curve was filed as active; inconclusive = small, poorly fitted or top-dose-only effect, or another doubt; inactive = no such curve, though single readings can be large or run the other way; also: nearly all actives have a fitted effect of over 50% in size
KAT2A inh: blocks human GCN5L2 histone acetyltransferase; Q92830; GCN5L2 HAT assay, ThioGlo1 CoA-SH fluorescence; Potency, µM (highest dose often 58.9 µM), most hits filed as inhibitors; 0.21% of 390,000 active; AID 504327
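ThioGlo1-coupled HAT assay: 20nM GCN5L2, 70uM acetyl-CoA, 75uM H3(1-25) peptide, pH 7.5. Fluorescence read at 340/540nm at start and after 20 min at room temperature.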
RECQ1 helicase: inhibitors of human RECQ1 DNA helicase; P46063; RECQ1 DNA unwinding, red fluorescence kinetic read; Potency, µM (highest dose often 57.3 µM), usual class: inhibitors; 0.54% of 240,000 active; also: nearly all actives have a fitted effect of over 30% in size
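RECQ1T1 50 nM; forked duplex (20 bp + 30-nt ss tails) 200 nM, ATP 2 mM final; pH 8.0, 2 mM MgCl2, 2.5 ug/ml poly(dI-dC); 15 min compound preincubation; discontinuous kinetic read over 2 h at RT.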
TDP1 inh: TDP1 (human) enzyme inhibition; Q9NUW8; recombinant TDP1, AlphaScreen DNA substrate cleavage; AID 485290; Potency, µM (highest dose often 130 µM), hits mostly inhibitors; 0.28% of 350,000 active; also: nearly all actives have a fitted effect of over 40% in size
Target sequence (Q9NUW8 whole entry, looked up): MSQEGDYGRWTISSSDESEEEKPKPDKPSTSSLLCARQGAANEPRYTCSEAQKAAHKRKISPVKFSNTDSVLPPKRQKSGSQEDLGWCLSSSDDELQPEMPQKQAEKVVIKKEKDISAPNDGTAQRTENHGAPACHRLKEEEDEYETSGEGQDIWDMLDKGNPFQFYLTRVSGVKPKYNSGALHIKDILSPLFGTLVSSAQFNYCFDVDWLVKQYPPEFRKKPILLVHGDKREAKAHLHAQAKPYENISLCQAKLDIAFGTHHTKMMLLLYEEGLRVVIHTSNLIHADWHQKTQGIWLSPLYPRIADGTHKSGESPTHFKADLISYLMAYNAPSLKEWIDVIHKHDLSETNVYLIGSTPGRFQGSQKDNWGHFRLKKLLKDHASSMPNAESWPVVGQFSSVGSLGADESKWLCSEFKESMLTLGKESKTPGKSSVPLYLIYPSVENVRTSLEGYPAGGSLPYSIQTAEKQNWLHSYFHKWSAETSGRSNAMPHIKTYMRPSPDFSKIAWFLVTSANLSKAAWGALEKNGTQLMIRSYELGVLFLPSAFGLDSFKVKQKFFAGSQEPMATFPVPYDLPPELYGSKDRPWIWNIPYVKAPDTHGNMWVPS
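Enzyme-compound mixtures sat 15 min at room temperature, followed by a 5 min reaction with 15 nM final substrate and 10 min with AlphaScreen beads. Recombinant human Tdp1 was used at 1 nM final.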
APEX1 inh: inhibitors of human APE1 endonuclease; P27695; recombinant APE1, TAMRA/BHQ-2 abasic DNA cleavage fluorescence; Potency, µM (top dose mostly 65.8 µM), hits mostly inhibitors; 0.35% of 350,000 active; also: nearly all actives have a fitted effect of over 55% in size
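Quantitative HTS: incision of a TAMRA/BHQ-2 double-stranded substrate bearing a tetrahydrofuran abasic site by 0.75 nM APE1 raises fluorescence. Substrate 50 nM final, added after 15 min compound preincubation at room temperature; progress as third-minus-first kinetic read difference.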
BLM helicase inh: inhibitors of human Bloom syndrome helicase BLM | P54132 | recombinant BLM DNA unwinding, fluorescence dequenching | Potency, µM (titrated, usually from 56.1 µM), hits mostly inhibitors | 0.2% of 350,000 active; also: nearly all actives have a fitted effect of over 35% in size
Hits are given with their value; - = inactive; ? = inconclusive; . = no result shown; ! = not confirmed by another sample; [ ] = dose if it differs, or a comment. Unless noted, calls follow the shape of the dose curve; as a rule, active = well fitted curve in the direction sought with a large enough effect; inconclusive = small, poorly fitted or top-dose-only effect, or another doubt; inactive = no such curve, though single readings can be large; an effect the other way counts as inactive or inconclusive.

SMILES	KDM4E inh	KAT2A inh	RECQ1 helicase	TDP1 inh	APEX1 inh	BLM helicase inh
Cc1cccc(CCNC(=O)c2nn(C)c3c2CSc2ccccc2-3)c1	.	-	.	-	.	-
Nc1ccn([C@@H]2O[C@H](CO)[C@@H](O)[C@H]2O)c(=O)n1	-	-	-	-	-	-
CC(C)(C)n1ncc2c(=O)n(Cc3ccc(C(F)(F)F)cc3)cnc21	.	.	.	.	-	.
CN(C)CCOc1cccc(Cl)c1	22.4µM	-	-	-	-	-
C/C(N)=C(/C#N)C(=O)CSc1nnnn1-c1ccc(C)cc1	-	-	20µM	-	-	-
Cc1cccc(Oc2nc3ccccn3c(=O)c2/C=C(\C#N)c2nc3ccccc3s2)c1C	.	-	.	-	.	-
O=C(O)c1cc(-c2ccco2)nc2ccccc12	?	?	-	.	25µM	-
Cc1ccc(CNCc2cn[nH]c2-c2ccc(C)cc2)cc1	.	.	.	-	.	.
CNC(=O)c1ccc2nc(-c3ccco3)c(-c3ccco3)nc2c1	.	.	.	11µM	.	.
COc1ccc(C2c3c(ncn(CCCc4ccccc4)c3=N)Oc3ccc4ccccc4c32)cc1OC (stereo unspecified)	.	.	.	-	.	.
COc1c(O)cc2c(c1O)C1OC(CO)C(O)[C@H](O)[C@H]1OC2=O (stereo partly specified)	-	-	-	-	-	-
CC(C)(Sc1ccc(CCN(CCCCC2CCCCC2)C(=O)NC2CCCCC2)cc1)C(=O)O	-	13µM	?	-	-	.
CCc1cc(=O)oc2cc(OCc3nn[nH]n3)ccc12	20µM	-	-	-	-	-
CC1OC(OC2C(Oc3c(-c4ccc(O)cc4)oc4cc(O)cc(O)c4c3=O)OC(COC3O[C@@H](C)[C@H](O)[C@@H](O)C3O)C(O)C2O)C(O)C(O)C1O (stereo partly specified)	.	-	.	.	-	.
CCc1ccc(-c2cn3nc(C)c(C)nc3n2)cc1	28µM	-	-	-	-	-
COC(=O)c1c(N)n(-c2ccc(N3CCOCC3)cc2)c2nc3ccccc3nc12	17.8µM	-	-	-	-	-
C/C=C\C=C/C(=O)Nc1cccc(C2=NOC3(C2)C[C@@H](C(N)=O)N(C(=O)/C=C/CC)C3)c1 (stereo partly specified)	-	-	-	-	-	-
Oc1ccc(/C=N/Nc2ncc(Br)cn2)c(O)c1	11.2µM	-	-	-	-	-
CCC(=O)Nc1cccc(C2=NOC3(C2)C[C@@H](C(N)=O)N(C(=O)COc2ccc(Cl)cc2)C3)c1 (stereo partly specified)	-	-	-	-	-	-
C=CC[n+]1ccc(/C=C2\C=Cc3cc(C)ccc3N2CC)c2ccccc21	3.16µM	-	-	-	-	?
CCc1ccc(S(=O)(=O)/N=C2\C=C(NS(=O)(=O)c3ccccc3)C(=O)c3ccccc32)cc1	.	?	.	.	-	-
COc1ccccc1-n1c(SCC(=O)Nc2ccc(C)cc2)nc(O)cc1=O	-	-	-	-	-	-
Nc1ccc(S(=O)(=O)N2CCCN(S(=O)(=O)c3ccc4c(c3)OCCO4)CC2)cc1	.	.	.	-	.	.
Cc1ccc(-c2nn(-c3cccc(F)c3)cc2CN(Cc2nccn2C)C(C)C)o1	?	-	-	.	-	-
CCOC(=O)Cc1csc(-n2sc3ccccc3c2=O)n1	10µM	-[0.501 µM]	-	-	-	-
SMILES	KDM4E inh	KAT2A inh	RECQ1 helicase	TDP1 inh	APEX1 inh	BLM helicase inh
COC(=O)c1ccccc1NC(=O)c1cc(-c2cccs2)on1	?	3.2µM	-	-	-	-
Cc1ccc(C(C)C)c(OCc2ccc(C(=O)N/N=C/c3cccc(O)c3O)cc2)c1	4.5µM	-	-	-	-	-
O=C(OCCN1C(=O)c2cccc3c(N4CCOCC4)ccc(c23)C1=O)c1ccc(Cl)cc1Cl	-	-	-	.	-	-
Nc1[nH]n2c(=O)cc(-c3ccccc3)nc2c1N=Nc1ccccc1	-	-	-	-	-	-
CC(=O)Nc1c([N+](=O)[O-])cc2[nH]c(=O)[nH]c2c1[N+](=O)[O-]	25µM	-	-	-	-	-
COC(=O)C/C=C\[C@@H](C)[C@@H](CO)NS(=O)(=O)c1ccc(C)cc1	.	.	-[11.5 µM]	-[21 µM]	-[12.4 µM]	-[12.4 µM]
CCOc1cc(CNC(=O)Cn2ncn3c(cc4cc(F)ccc43)c2=O)cc(OCC)c1OCC	.	-	.	-	.	-
C/C1=C2/[N-]C(C(CC(N)=O)[C@@]2(C)CCC(=O)NCC(C)OP(=O)([O-])O[C@H]2[C@@H](O)[C@@H](n3cnc4cc(C)c(C)cc43)O[C@@H]2CO)[C@]2(C)N=C(/C(C)=C3N=C(/C=C4N=C1C(CCC(N)=O)C\4(C)C)[C@@H](CCC(N)=O)[C@]\3(C)CC(N)=O)[C@@H](CCC(N)=O)[C@]2(C)CC(N)=O.CC(=O)O.[Co] (stereo partly specified)	.	-	.	.	.	25µM
O=C1c2c(O)cc(O)cc2O[C@H](c2ccc(O)c(O)c2)[C@@H]1O	14.1µM	-	17.8µM	-	?	-
COCCCNC(=O)c1sc2nc(C)c(C(=O)Nc3ccc(C)cc3C)c(-c3ccccc3Cl)c2c1N	.	-	.	-	.	-
Cc1ccc(CNC(=O)C2CCCN(c3nc4ccccc4n4cccc34)C2)cc1 (stereo unspecified)	.	-	.	-	.	-
COc1ccc(S(=O)(=O)c2c(Nc3c(C)cccc3C)sc(C(=O)c3ccc(F)cc3)c2N)cc1	.	-	.	-	.	-
Cc1cc(C(=O)O)ccc1-c1ccc(/C=C2\NC(=O)N(Cc3ccccc3Cl)C2=O)o1	-	?	-	-	-	-
CCc1cc(=O)oc2cc(OCC=C(C)C)ccc12	?	-	-	-	-	-
Cc1cccc(/C=C(\C(=O)O)c2ccc(S(=O)(=O)N3CCCC3)s2)c1	.	?	.	11µM	12µM	.
COc1ccc(CNC(=O)COC(=O)c2cc(-c3ccco3)nc3ccccc23)cc1	?	?	11µM	-	20µM	-
CCCNC(=O)c1ccc2nc(-c3ccccc3)c(-c3ccccc3)nc2c1	?	-	-	-	-	-
CC(=O)O[C@H]1CC[C@H]2[C@@H]3CCc4cc(O)ccc4[C@H]3CC[C@]12C	-	-	-	-	-	-
Cn1c(NCCCO)nc2c1c(=O)n(Cc1ccccc1F)c(=O)n2C	-	-	-	-	-	-
CC1=NN(c2nc(-c3ccc(Cl)cc3)cs2)C(=O)C1	25µM	-	-	-	-	?
CC(=O)n1cc([C@H]2C=C(C(=O)N3CCN(Cc4ccccc4)CC3)O[C@@H](OCCCCO)C2)c2ccccc21	?	-	-	-	-	-
Cc1cccc(N2CCN(C(=O)CCS(=O)(=O)c3ccc4c(c3)CC(=O)N4C)CC2C)c1 (stereo unspecified)	.	-	.	-	.	-
O=C(Nc1ccc2nc(-c3ccco3)c(-c3ccco3)nc2c1)N1CCCC1	.	.	.	7.1µM	.	.
Cc1c(N2C(=O)/C(=C\c3ccc(N(C)C)cc3)N(C)C2=S)c(=O)n(-c2ccccc2)n1C	-	-	28µM	-	-	-
Nc1[nH]n2c(=O)cc(-c3ccccc3)nc2c1N=Nc1ccc(S(N)(=O)=O)cc1	-	-	-	-	8.9µM	-
Nc1ncnc2c1nc(Sc1ccc(Cl)cc1)n2[C@H]1OC2COP(=O)(O)O[C@@H]2C1O (stereo partly specified)	.	-	.	.	.	.
CCOc1ccc(CC(=O)Nc2c(C(=O)Nc3ccc(OC)cc3OC)oc3ccccc23)cc1	.	-	.	-	.	-
CCn1c(C)c(CS(=O)(=O)c2ccccc2)[nH]c1=O	28µM	-	-	-	-	-
O=C(NCc1ccccc1)c1cc(-c2cccs2)on1	-	2.5µM	-	-	-	-
COc1c(-c2coc3cc4c(cc3c2=O)CC(OC(C)=O)C(C)(C)O4)ccc2c1C=CC(C)(C)O2 (stereo unspecified)	-	-	-	-	22µM	-
